Laboratory results published in PubChem BioAssay (Tox21).
Results filed as inconclusive are left out. Activity calls are given as the source filed them. Unless noted, calls follow the shape of the dose curve; as a rule, active = well fitted curve in the direction sought with a large enough effect in the repeat runs; inconclusive = weak or mixed curves; inactive = no such curve, though single readings can be large; an effect the other way counts as inactive or inconclusive.

Legend:
[1] = biological target: Acetylcholinesterase (Homo sapiens) (UniProt P22303); experiment: Acetylcholinesterase (AChE) small molecule antagonists: enzyme-based qHTS assay (AID 1347397; calls by dose curve; also: nearly all actives have a fitted effect of over 55% in size); conditions: Potency: AChE enzyme activity inhibition
Acetylcholinesterase (Homo sapiens), sequence (P22303 whole entry, looked up): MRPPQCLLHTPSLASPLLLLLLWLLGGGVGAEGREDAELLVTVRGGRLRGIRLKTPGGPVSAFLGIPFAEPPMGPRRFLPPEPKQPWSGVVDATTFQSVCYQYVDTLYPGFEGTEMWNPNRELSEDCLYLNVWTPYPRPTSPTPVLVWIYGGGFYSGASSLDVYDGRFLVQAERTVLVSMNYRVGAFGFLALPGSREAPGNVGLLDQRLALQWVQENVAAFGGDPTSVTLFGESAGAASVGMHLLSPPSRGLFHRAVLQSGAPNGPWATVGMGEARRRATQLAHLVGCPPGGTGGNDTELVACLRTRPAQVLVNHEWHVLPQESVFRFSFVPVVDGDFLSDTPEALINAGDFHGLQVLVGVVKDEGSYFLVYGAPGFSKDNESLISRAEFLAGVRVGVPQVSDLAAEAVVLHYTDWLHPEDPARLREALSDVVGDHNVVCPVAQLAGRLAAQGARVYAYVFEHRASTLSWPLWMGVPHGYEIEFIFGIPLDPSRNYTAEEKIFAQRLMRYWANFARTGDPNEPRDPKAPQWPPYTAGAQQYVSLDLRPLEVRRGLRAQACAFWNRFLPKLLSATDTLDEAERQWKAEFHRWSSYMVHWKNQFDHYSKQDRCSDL
Method in brief: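 rhAChE 50 mU/mL (dispensed) + cpd or DMSO, 30 min RT; add DTNB/acetylthiocholine cocktail, 10 min RT; colorimetric thiocholine readout. qHTS, 1536-well format.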

[2] = biological target: Acetylcholinesterase (Homo sapiens) (UniProt P22303); experiment: Acetylcholinesterase (AChE) small molecule antagonists: fluorescence cell-based qHTS assay (AID 1347398; calls by dose curve; also: nearly all actives have a fitted effect of over 50% in size); conditions: Potency: AChE activity
Method in brief: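 Read-out is Thiolite Green fluorescence at Ex/Em = 490/520 nm, formed by reaction with thiocholine released when cellular AChE in SH-SY5Y cells hydrolyzes acetylthiocholine. Compounds were preincubated 30 min at 37 C before substrate.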

[3] = biological target: Acetylcholinesterase (Homo sapiens) (UniProt P22303); experiment: Acetylcholinesterase (AChE) small molecule antagonists: enzyme-based qHTS assay with human liver microsomes (AID 1347399; calls by dose curve; also: nearly all actives have a fitted effect of over 60% in size); conditions: Potency: qHTS inhibition
Method in brief: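 Recombinant human AChE (50 mU/mL in the enzyme mix) and human liver microsomes (0.25 mg/mL final) were preincubated with compound and NADPH (0.25 mg/mL final) for 30 min at 37 C. Acetylthiocholine/DTNB was then added; thiocholine was read colorimetrically after 10 min at room temperature.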

[4] = biological target: Cytochrome P450 2D6 (Homo sapiens) (UniProt P10635); experiment: Cytochrome P450 Family 2 Subfamily D Member 6 (CYP2D6) small molecule antagonists: luciferase reporter qHTS assay (AID 1671196); also: nearly all actives have a fitted effect of over 50% in size
Cytochrome P450 2D6 (Homo sapiens), sequence (P10635 whole entry, looked up): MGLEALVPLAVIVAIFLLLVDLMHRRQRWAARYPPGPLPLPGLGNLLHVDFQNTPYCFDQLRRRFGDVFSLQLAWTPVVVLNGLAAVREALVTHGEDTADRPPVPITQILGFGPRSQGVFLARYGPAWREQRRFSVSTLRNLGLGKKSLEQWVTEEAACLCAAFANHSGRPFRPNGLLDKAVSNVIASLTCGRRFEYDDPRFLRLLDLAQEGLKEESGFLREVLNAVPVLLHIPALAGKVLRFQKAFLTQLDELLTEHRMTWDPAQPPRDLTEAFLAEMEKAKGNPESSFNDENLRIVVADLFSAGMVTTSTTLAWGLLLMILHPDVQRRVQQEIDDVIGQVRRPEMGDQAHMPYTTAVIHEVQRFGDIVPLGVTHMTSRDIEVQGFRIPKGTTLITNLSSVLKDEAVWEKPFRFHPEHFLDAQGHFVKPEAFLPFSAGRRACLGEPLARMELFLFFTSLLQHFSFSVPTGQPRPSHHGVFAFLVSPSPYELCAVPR
Method in brief: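 Luminescence (RLU), read 20 min after detection reagent, indicated CYP2D6 conversion of proluciferin to luciferin during a 1 h NADPH-dependent reaction at room temperature.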

[5] = biological target: Cytochrome P450 2C19 (Homo sapiens) (UniProt P33261); experiment: Cytochrome P450 Family 2 Subfamily C Member 19 (CYP2C19) small molecule antagonists: luciferase reporter qHTS assay (AID 1671197); also: nearly all actives have a fitted effect of over 65% in size
Cytochrome P450 2C19 (Homo sapiens), sequence (P33261 whole entry, looked up): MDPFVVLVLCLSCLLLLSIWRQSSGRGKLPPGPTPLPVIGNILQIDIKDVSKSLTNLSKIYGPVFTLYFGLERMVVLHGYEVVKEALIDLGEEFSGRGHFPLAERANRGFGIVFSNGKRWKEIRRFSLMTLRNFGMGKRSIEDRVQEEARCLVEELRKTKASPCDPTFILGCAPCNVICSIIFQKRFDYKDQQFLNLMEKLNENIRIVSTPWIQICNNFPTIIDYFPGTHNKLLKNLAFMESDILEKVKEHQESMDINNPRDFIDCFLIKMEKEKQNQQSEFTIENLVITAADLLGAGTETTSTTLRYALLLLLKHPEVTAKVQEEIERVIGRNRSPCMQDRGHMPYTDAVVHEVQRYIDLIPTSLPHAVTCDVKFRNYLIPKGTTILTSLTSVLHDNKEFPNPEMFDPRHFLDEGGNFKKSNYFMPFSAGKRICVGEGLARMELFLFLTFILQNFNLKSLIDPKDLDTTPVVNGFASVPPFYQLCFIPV
Method in brief: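 Light output is proportional to CYP2C19 activity: proluciferin substrate is converted to luciferin, then detected by a luciferin detection reagent that also stops the 1 h, 37C NADPH-driven reaction. Ketoconazole serves as positive control.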

[6] = biological target: Cytochrome P450 2C9 (Homo sapiens) (UniProt P11712); experiment: Cytochrome P450 Family 2 Subfamily C Member 9 (CYP2C9) small molecule antagonists: luciferase reporter qHTS assay (AID 1671198); also: nearly all actives have a fitted effect of over 50% in size
Cytochrome P450 2C9 (Homo sapiens), sequence (P11712 whole entry, looked up): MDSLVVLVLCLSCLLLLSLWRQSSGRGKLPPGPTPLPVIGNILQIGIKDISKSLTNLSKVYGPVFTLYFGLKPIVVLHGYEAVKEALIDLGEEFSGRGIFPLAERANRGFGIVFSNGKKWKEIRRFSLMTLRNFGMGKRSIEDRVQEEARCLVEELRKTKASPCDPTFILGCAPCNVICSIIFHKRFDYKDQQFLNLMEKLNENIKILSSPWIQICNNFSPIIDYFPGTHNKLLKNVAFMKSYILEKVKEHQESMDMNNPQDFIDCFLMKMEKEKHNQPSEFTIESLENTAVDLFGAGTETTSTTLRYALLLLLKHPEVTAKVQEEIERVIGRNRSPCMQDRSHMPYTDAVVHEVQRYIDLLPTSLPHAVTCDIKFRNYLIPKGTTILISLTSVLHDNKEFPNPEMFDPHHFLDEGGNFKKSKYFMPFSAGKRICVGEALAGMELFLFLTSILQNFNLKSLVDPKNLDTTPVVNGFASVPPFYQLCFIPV
Method in brief: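 Enzyme-substrate mix preincubated with compound 10 min at room temperature; reaction started with NADPH regeneration solution, 1 h 37C. Luminescent luciferin product read after 20 min detection reagent.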

[7] = biological target: Cytochrome P450 1A2 (Homo sapiens) (UniProt P05177); experiment: Cytochrome P450 Family 1 Subfamily A Member 2 (CYP1A2) small molecule antagonists: luciferase reporter qHTS assay (AID 1671199); also: nearly all actives have a fitted effect of over 50% in size
Cytochrome P450 1A2 (Homo sapiens), sequence (P05177 whole entry, looked up): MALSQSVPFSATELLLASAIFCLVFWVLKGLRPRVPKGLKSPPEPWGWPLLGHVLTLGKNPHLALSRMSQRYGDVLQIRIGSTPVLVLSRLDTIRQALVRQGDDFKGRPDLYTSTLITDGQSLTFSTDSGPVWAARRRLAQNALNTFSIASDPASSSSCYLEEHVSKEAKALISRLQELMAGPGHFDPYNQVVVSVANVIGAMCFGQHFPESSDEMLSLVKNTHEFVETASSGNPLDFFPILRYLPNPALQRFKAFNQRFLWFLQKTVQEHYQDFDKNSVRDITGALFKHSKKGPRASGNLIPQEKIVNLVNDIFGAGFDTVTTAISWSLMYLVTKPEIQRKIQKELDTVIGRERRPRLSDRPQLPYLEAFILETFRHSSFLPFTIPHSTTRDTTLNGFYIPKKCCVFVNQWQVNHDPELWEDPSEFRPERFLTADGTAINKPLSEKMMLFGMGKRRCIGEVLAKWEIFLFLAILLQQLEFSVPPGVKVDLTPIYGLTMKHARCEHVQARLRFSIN
Method in brief: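 CYP1A2 turnover of a luminogenic substrate was quantified after 1 h with NADPH regeneration at room temperature. Furafylline served as positive control.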

[8] = biological target: Voltage-gated inwardly rectifying potassium channel KCNH2 (Homo sapiens) (UniProt Q12809); experiment: Human Ether-a-go-go-Related Gene (hERG) channel small molecule antagonists: fluorescence cell-based qHTS assay (AID 1671200); also: nearly all actives have a fitted effect of over 50% in size
Voltage-gated inwardly rectifying potassium channel KCNH2 (Homo sapiens), sequence (Q12809 whole entry, looked up): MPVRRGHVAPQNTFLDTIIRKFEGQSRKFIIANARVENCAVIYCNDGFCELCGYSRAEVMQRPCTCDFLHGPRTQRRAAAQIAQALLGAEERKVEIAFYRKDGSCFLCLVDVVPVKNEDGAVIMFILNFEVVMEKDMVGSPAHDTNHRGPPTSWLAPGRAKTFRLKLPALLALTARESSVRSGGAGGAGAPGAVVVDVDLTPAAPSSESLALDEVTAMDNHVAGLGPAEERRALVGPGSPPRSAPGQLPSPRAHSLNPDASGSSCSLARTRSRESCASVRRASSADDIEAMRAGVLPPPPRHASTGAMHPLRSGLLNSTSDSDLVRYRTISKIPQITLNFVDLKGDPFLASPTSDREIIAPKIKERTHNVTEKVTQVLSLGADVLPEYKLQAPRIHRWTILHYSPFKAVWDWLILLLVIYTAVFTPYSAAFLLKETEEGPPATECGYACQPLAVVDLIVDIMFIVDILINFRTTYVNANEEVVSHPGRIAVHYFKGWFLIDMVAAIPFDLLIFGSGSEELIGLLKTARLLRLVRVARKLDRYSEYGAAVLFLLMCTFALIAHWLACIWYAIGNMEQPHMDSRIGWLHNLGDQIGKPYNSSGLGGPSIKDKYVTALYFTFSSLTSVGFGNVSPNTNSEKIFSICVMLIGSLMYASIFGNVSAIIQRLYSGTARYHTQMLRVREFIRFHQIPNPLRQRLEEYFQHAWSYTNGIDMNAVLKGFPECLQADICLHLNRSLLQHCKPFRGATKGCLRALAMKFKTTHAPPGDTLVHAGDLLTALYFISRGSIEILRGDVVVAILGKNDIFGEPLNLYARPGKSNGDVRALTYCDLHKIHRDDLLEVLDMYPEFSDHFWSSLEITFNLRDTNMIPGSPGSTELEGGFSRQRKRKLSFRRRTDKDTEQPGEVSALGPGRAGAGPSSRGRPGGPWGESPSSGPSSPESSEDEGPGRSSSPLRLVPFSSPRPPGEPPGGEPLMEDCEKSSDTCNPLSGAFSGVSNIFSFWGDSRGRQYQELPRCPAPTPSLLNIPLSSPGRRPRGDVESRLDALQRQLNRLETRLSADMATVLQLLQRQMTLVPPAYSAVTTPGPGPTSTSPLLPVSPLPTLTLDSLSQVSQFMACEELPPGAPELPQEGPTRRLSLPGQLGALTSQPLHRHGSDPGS
Method in brief: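 Fluorescence at 540 nm emission (480 nm excitation) was recorded kinetically for 2 min at 1-second intervals once the thallium-containing stimulus reached cells previously loaded with FluxOR II dye.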

[9] = biological target: Cytochrome P450 3A4 (Homo sapiens) (UniProt P08684); experiment: Cytochrome P450 Family 3 Subfamily A Member 4 (CYP3A4) small molecule antagonists: luciferase reporter qHTS assay (AID 1671201); also: nearly all actives have a fitted effect of over 50% in size
Cytochrome P450 3A4 (Homo sapiens), sequence (P08684 whole entry, looked up): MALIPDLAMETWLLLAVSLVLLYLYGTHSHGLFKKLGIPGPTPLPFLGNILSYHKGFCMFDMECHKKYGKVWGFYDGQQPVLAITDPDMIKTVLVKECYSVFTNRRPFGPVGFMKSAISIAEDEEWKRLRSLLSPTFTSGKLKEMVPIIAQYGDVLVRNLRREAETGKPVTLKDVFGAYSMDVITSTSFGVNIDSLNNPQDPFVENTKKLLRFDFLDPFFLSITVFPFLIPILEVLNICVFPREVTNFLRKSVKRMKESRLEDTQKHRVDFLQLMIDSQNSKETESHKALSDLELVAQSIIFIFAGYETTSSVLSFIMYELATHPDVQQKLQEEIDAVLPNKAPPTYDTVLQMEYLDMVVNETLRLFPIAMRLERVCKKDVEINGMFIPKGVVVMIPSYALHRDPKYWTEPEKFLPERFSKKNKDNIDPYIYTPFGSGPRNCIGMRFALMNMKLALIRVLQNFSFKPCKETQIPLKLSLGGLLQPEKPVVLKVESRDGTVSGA
Method in brief: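 qHTS, 1536-well. CYP3A4 + proluciferin substrate, cpd 10 min RT → NADPH regen 1 h RT → detection reagent 20 min → luminescence (RLU). Ketoconazole positive control.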

Measured: Potency
Potency is read from the fitted curve at half-maximal effect.

CC(C)(C)C(=O)C(Oc1ccc(Cl)cc1)n1cncn1 (configuration not stated)
active: [5] 3.17 µM | [6] 12.6 µM | [7] 35.5 µM | [9] 0.399 µM
inactive: all other assays above

COCC(=O)N(c1c(C)cccc1C)N1CCOC1=O
active: [5] 79.6 µM
inactive: all other assays above

ClC(Cl)Br
inactive: all assays above

CCOP(=S)(OCC)Oc1ncn(-c2ccccc2)n1
active: [1] 71 µM | [2] 35.6 µM | [3] 3.17 µM | [5] 1 µM | [6] 0.502 µM | [7] 1.78 µM | [9] 2.52 µM
inactive: [4] | [8]

C=CC1CC=CCC1 (configuration not stated)
not listed: [7]
inactive: all other assays above

O=[N+]([O-])c1cccc(O)c1
not listed: [7]
inactive: all other assays above

CC1(C(=O)Nc2ccc(O)c(Cl)c2Cl)CCCCC1
active: [4] 71 µM | [5] 11.2 µM | [6] 35.6 µM
inactive: [1] | [2] | [3] | [8]

[O]=[Cd]
inactive: all assays above

CN(N=O)C(N)=O
inactive: all assays above

CCS(=O)(=O)CCSP(=O)(OC)OC
inactive: all assays above

Cc1ncc2n1-c1ccc(Cl)cc1C(c1ccccc1F)=NC2
active: [5] 15.5 µM | [6] 17.4 µM
not listed: [7] | [9]
inactive: all other assays above

Fc1ccc(C2(Cn3cncn3)OC2c2ccccc2Cl)cc1 (configuration not stated)
active: [4] 39.9 µM | [5] 0.252 µM | [6] 5.64 µM | [7] 5.03 µM | [9] 0.894 µM
inactive: [1] | [2] | [3] | [8]

O=C(O)c1ccc2[nH]cc(CCCCN3CC=C(c4ccccc4)CC3)c2c1
active: [4] 12.3 µM
inactive: all other assays above

O=CNC(N1CCN(C(NC=O)C(Cl)(Cl)Cl)CC1)C(Cl)(Cl)Cl (configuration not stated)
active: [4] 31.7 µM | [5] 7.96 µM | [6] 35.6 µM | [9] 7.96 µM
inactive: all other assays above

CC(=O)C(Cl)Cl
inactive: all assays above

CN1C(=S)CN=C(c2ccccc2)c2cc(Cl)ccc21
active: [5] 21.9 µM | [6] 17.4 µM
not listed: [7] | [9]
inactive: all other assays above

CN1CCC(N(Cc2ccccc2)c2ccccc2)CC1
active: [4] 0.309 µM | [8] 5.35 µM
inactive: all other assays above

COP(N)(=S)Oc1ccccc1C(=O)OC(C)C (configuration not stated)
inactive: [1] | [2] | [8]
active: [3] 2.83 µM | [4] 31.7 µM | [5] 0.178 µM | [6] 6.33 µM | [7] 2 µM | [9] 2 µM

CCC(=O)c1ccccc1
inactive: all assays above

CC1CCCCC1NC(=O)Nc1ccccc1 (configuration not stated)
inactive: [1] | [2] | [3] | [8]
active: [4] 71 µM | [5] 11.2 µM | [6] 35.6 µM | [7] 31.7 µM | [9] 11.2 µM

N#CCNCC#N
not listed: [7]
inactive: all other assays above

Oc1c(Cl)cccc1Cl
not listed: [7] | [9]
inactive: all other assays above

O=S(=O)(O)C(F)(F)C(F)(F)C(F)(F)C(F)(F)C(F)(F)C(F)(F)F
active: [5] 79.6 µM | [6] 1.12 µM
inactive: all other assays above

C[C@@H]1CN(C2CCC(C#N)(c3ccc(F)cc3)CC2)CC[C@]1(C(=O)O)c1ccccc1 (some centres not stated)
active: [4] 1.55 µM
not listed: [8]
inactive: all other assays above

CC(COc1ccc(Oc2ccccc2)cc1)Oc1ccccn1 (configuration not stated)
active: [5] 10 µM | [6] 15.9 µM | [7] 15.9 µM
not listed: [8]
inactive: all other assays above

C1CCC(C2CCCCC2)CC1
not listed: [7]
inactive: all other assays above

CCCCOC(=O)c1ccccc1N
active: [5] 28.4 µM | [7] 8.99 µM
not listed: [6]
inactive: all other assays above

O=C1OC(c2ccc(O)c(S(=O)(=O)O)c2)(c2ccc(O)c(S(=O)(=O)O)c2)c2c(Br)c(Br)c(Br)c(Br)c21
not listed: [6]
inactive: all other assays above

CCN(CC)C(=O)[C@@H]1C=C2c3cccc4[nH]cc(c34)C[C@H]2N(C)C1
inactive: [3] | [8]
active: [1] 104 µM | [2] 58.7 µM | [4] 0.466 µM | [5] 165 µM | [9] 82.8 µM

COc1cc(C[C@@H](C)N)c(OC)cc1C
active: [4] 47.9 µM
not listed: [7]
inactive: all other assays above

O=C(CCN1CC1)OCC(CO)(COC(=O)CCN1CC1)COC(=O)CCN1CC1
not listed: [7]
inactive: all other assays above

CCC1(c2ccccc2)C(=O)NC(=O)NC1=O
active: [4] 11.5 µM
not listed: [7]
inactive: all other assays above

N#Cc1c(Cl)cccc1Cl
not listed: [7]
inactive: all other assays above

O=[N+]([O-])c1cccc2cccnc12
active: [7] 36.5 µM
not listed: [5]
inactive: all other assays above

CC(C)COP(=O)(OCC(C)C)OCC(C)C
not listed: [7]
inactive: all other assays above

Nc1cnn(-c2ccccc2)c(=O)c1Cl
not listed: [6]
inactive: all other assays above

COC(=O)c1ccccc1S(=O)(=O)NC(=O)Nc1nc(C)cc(C)n1
not listed: [5] | [9]
inactive: all other assays above

CCC(C)(C)c1cc(-n2nc3ccccc3n2)c(O)c(C(C)(C)CC)c1
inactive: [1] | [2] | [3] | [8]
active: [4] 25.6 µM | [5] 20.3 µM | [7] 36.1 µM

CSc1ccc(C(=O)C(C)(C)N2CCOCC2)cc1
active: [4] 2.52 µM | [5] 1.12 µM | [6] 20 µM | [9] 2 µM
inactive: [1] | [2] | [3]

O=c1oc2ccccc2c(O)c1C1CCCc2ccccc21 (configuration not stated)
active: [6] 3.99 µM | [9] 31.7 µM
not listed: [5]
inactive: all other assays above

CC1CCC(=O)O1 (configuration not stated)
not listed: [7]
inactive: all other assays above

CCCCP(CCCC)CCCC
active: [4] 35.6 µM | [5] 31.7 µM
not listed: [6] | [7]
inactive: all other assays above

CC(CC(C#N)(c1ccccc1)c1ccccc1)N(C)C (configuration not stated)
active: [4] 11.2 µM | [8] 27.4 µM
not listed: [5] | [9]
inactive: all other assays above

COC(=O)C(C)Oc1ccc(Oc2ccc(Cl)cc2Cl)cc1 (configuration not stated)
active: [5] 5.64 µM | [6] 31.7 µM | [8] 38.9 µM
not listed: [7]
inactive: all other assays above

[Cl][Sn]([Cl])([Cl])[Cl]
active: [5] 81.5 µM | [7] 32.4 µM
not listed: [6]
inactive: all other assays above

Cc1cnc[nH]1
inactive: [1] | [2] | [3] | [5] | [8]
active: [4] 34.2 µM

N#CC(Cl)(Cl)Cl
active: [4] 69.2 µM
not listed: [5]
inactive: all other assays above

O=P(O)(Oc1ccccc1)Oc1ccccc1
active: [6] 39.9 µM
not listed: [5]
inactive: all other assays above

CCC(C)n1c(=O)[nH]c(C)c(Br)c1=O (configuration not stated)
active: [5] 39.9 µM
not listed: [6] | [7]
inactive: all other assays above

O=C1CN2CCOC2(c2ccccc2Cl)c2cc(Cl)ccc2N1 (configuration not stated)
active: [4] 8.71 µM | [5] 6.17 µM
not listed: [6] | [9]
inactive: all other assays above

COC(=O)c1ccccc1S(=O)(=O)NC(=O)N(C)c1nc(C)nc(OC)n1
not listed: [5]
inactive: all other assays above

C[C@]12CC[C@H]3[C@@H](CCC4=CC(=O)CC[C@@]43C)[C@@H]1CC[C@@H]2C(=O)O
not listed: [6] | [8]
inactive: all other assays above
